For some of these results: Measured potencies and affinities stand elsewhere.
How the values were obtained:
Parameters in all cases: scale not given: direction of the effect not stated beside the values
[1] = target: Protein translocase subunit SecA (Escherichia coli (strain K12)) (UniProt P10408); experiment: Assay to Identify E. coli SecA ATPase Inhibitors; assay type: functional; conditions: 30 µM
[2] = target: T1, Ubiquitin-activating enzyme e1, putative (Leishmania donovani (strain BPK282A1)) (UniProt E9BSI1); experiment: Leishmania donovani Ubiquitin Activating Enzyme (LdE1); assay type: functional; conditions: 30 µM
T1 sequence (whole entry): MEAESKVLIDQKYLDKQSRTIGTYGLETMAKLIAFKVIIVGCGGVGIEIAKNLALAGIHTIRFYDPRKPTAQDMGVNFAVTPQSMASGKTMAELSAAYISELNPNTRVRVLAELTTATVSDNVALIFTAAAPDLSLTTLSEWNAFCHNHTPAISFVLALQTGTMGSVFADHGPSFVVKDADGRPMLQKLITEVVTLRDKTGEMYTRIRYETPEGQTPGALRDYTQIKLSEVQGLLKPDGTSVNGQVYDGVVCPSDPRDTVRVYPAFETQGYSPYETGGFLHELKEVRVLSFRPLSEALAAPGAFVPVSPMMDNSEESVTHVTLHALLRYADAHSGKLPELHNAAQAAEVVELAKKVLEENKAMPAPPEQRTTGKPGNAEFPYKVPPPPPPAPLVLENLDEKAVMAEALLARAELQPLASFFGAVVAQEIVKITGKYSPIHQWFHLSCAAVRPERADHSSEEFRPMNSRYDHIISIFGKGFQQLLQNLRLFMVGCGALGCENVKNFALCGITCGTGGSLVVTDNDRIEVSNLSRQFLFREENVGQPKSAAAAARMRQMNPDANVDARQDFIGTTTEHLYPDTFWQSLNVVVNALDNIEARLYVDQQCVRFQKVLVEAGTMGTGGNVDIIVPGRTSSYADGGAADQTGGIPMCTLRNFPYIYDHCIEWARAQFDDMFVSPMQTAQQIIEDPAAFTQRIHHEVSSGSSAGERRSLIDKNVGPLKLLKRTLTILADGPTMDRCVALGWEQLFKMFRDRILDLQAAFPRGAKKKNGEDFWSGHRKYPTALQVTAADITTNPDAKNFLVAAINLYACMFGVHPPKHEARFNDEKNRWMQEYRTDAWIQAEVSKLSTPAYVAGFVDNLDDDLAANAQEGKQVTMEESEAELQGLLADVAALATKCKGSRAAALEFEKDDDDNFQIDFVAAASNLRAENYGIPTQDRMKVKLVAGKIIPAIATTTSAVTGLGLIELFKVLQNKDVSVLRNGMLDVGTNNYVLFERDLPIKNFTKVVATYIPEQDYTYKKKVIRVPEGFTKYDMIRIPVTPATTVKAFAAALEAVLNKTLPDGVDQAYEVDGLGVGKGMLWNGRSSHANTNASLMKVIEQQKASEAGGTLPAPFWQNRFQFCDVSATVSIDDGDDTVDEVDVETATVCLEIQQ

[3] = target: AMP-activated protein kinase, AMPK (Homo sapiens) (UniProt P54646+O43741+P54619+Q9UGJ0+Q9Y478+Q13131+Q9UGI9); experiment: AMP-dependent Kinase enzyme assay. An in vitro enzyme assay that detects ADP turnover that is directly proportional to AMPK activity. This uses naive AMPK that is activated during the assay with MK-8722; assay type: functional; conditions: 30 µM
[4] = target: Sialic acid-binding Ig-like lectin 9 (Homo sapiens) (UniProt Q9Y336); experiment: Hs-Siglec9 ALPHAscreen SOP 20170721; conditions: 10 µM
Trypanosoma cruzi = experiment: Trypanosoma cruzi phosphomannomutase and mannose-1-phosphate guanylyltransferase assay; assay type: functional; conditions: 10 µM
[5] = target: T2, Arginase-2, mitochondrial (Homo sapiens) (UniProt P78540); experiment: in vitro enzyme assay to detect the production of urea directly proportional to the activity of Arginase II; assay type: functional; conditions: 33.3 µM; further: in the data most compounds retested in dose-response had high values
T2 sequence (whole entry): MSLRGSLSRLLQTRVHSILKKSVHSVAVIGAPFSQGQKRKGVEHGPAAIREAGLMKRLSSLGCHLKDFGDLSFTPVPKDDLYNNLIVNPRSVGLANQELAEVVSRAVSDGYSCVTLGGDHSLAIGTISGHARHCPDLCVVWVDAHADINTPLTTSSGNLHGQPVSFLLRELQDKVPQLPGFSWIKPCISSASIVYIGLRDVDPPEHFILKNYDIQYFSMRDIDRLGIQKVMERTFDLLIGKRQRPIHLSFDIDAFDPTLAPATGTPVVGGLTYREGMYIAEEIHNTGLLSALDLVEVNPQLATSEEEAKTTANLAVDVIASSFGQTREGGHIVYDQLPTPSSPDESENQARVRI

[6] = target: T3, Proteasome subunit beta (Trypanosoma cruzi) (UniProt O96673); experiment: Trypanosoma cruzi proteasome chymotrypsin-like activity (TcProtChymo) assay.; further: in the data most compounds retested in dose-response had high values; assay type: functional; conditions: 9.37 µM
T3 sequence (whole entry): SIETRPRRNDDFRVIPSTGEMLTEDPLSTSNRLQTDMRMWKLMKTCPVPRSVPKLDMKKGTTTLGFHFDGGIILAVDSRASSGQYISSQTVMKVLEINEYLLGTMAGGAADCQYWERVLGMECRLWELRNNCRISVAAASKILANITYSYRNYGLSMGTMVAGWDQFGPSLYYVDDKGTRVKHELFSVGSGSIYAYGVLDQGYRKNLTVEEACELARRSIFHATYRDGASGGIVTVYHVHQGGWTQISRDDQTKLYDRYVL

Homo sapiens = species on record: Homo sapiens; experiment: To identify inhibition of the IFN signalling (Jak-Stat) pathway via expression of an eGFP reporter gene under the control of an IFN-stimulated response element (ISRE) containing MxA promoter.; assay type: functional; conditions: 30 µM
[7] = target: T4, Tyrosyl-tRNA synthetase, putative (Trypanosoma cruzi (strain CL Brener)) (UniProt Q4DSP6); experiment: Trypanosoma cruzi tyrosyl tRNA synthetase (TcYRS) _High Tyrosine SOP; assay type: functional; conditions: 30 µM; further: in the data most compounds retested in dose-response had high values
T4 sequence (whole entry): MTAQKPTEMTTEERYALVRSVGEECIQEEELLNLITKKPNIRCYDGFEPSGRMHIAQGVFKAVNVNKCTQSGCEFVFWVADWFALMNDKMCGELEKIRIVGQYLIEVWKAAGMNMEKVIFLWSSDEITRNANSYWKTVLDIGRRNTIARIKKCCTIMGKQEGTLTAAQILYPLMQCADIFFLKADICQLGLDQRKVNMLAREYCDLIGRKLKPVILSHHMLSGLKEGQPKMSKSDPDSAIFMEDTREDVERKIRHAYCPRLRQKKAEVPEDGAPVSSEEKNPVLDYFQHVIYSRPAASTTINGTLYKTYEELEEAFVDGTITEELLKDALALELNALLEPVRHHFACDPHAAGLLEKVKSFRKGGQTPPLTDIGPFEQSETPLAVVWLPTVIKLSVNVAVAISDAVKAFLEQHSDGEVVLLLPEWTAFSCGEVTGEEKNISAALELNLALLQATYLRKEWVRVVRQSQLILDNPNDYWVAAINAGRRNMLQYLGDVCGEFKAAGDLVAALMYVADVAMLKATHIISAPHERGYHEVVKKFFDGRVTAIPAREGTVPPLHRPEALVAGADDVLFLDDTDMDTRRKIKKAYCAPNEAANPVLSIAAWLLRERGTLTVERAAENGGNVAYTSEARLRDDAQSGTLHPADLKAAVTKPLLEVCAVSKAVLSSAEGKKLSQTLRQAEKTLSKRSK

[8] = target: T4, Tyrosyl-tRNA synthetase, putative (Trypanosoma cruzi (strain CL Brener)); experiment: Trypanosoma cruzi tyrosyl tRNA synthetase (TcYRS) SOP; assay type: functional; conditions: 30 µM
[9] = target: Chromo domain-containing protein 1 (Saccharomyces cerevisiae (strain ATCC 204508 / S288c) (Baker's yeast)) (UniProt P32657); experiment: ScCHD-1 Enzyme Inhibition Assay; assay type: functional; conditions: 30 µM; further: in the data most compounds retested in dose-response had high values
Chain of Chromo domain-containing protein 1 (Saccharomyces cerevisiae (strain ATCC 204508 / S288c) (Baker's yeast)) (P32657 whole entry, the tested form may be a part): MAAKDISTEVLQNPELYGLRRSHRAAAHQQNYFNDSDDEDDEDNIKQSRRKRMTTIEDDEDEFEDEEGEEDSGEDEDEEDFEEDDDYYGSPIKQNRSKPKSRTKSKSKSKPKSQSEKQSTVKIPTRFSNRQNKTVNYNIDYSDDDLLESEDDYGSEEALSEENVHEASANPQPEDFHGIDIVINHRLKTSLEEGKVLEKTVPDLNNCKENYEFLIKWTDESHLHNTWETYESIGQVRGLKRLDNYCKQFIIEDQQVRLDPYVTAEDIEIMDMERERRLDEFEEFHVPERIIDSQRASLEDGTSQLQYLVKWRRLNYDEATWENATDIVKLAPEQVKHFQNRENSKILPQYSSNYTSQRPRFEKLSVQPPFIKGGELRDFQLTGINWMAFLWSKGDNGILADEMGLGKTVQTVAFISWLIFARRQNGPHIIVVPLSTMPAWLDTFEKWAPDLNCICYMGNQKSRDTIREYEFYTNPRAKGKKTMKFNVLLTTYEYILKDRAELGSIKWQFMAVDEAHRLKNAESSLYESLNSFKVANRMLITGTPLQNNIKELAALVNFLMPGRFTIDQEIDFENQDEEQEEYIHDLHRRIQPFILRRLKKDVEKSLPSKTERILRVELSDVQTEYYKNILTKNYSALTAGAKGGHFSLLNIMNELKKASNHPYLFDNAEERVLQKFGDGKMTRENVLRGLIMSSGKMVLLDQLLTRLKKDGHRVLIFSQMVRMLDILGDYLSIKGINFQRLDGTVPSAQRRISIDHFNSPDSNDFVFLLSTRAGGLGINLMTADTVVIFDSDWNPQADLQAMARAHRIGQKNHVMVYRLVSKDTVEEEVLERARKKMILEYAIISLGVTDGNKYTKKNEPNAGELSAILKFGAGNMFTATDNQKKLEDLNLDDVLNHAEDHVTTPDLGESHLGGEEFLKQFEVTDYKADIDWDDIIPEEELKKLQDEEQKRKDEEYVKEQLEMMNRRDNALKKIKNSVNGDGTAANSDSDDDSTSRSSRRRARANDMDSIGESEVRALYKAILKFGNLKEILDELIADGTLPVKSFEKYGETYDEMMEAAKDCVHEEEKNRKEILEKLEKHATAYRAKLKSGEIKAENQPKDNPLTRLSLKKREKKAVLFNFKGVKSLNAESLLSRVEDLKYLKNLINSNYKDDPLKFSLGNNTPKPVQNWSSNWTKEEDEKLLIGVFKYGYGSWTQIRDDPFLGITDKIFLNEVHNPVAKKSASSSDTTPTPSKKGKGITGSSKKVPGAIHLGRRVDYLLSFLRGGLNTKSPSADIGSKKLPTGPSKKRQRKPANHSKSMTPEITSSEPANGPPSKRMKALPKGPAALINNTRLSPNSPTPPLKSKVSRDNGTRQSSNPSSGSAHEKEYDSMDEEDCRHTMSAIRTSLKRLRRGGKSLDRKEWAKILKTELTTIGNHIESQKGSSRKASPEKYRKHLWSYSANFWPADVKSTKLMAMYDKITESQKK

Chain of Sialic acid-binding Ig-like lectin 9 (Homo sapiens) (Q9Y336 whole entry): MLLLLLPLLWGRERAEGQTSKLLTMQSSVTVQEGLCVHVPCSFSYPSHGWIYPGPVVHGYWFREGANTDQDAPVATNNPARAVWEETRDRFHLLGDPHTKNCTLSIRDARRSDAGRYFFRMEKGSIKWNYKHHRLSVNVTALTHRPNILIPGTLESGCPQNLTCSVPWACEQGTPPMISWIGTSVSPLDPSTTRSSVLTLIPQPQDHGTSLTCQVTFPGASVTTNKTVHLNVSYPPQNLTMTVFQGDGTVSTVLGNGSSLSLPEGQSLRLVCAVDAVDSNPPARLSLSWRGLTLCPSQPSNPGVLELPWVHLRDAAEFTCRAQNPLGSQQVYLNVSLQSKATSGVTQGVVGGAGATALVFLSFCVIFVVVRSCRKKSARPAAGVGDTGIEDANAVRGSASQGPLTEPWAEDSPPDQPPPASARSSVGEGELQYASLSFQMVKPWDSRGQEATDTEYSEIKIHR
Chain of Protein translocase subunit SecA (Escherichia coli (strain K12)) (P10408 whole entry): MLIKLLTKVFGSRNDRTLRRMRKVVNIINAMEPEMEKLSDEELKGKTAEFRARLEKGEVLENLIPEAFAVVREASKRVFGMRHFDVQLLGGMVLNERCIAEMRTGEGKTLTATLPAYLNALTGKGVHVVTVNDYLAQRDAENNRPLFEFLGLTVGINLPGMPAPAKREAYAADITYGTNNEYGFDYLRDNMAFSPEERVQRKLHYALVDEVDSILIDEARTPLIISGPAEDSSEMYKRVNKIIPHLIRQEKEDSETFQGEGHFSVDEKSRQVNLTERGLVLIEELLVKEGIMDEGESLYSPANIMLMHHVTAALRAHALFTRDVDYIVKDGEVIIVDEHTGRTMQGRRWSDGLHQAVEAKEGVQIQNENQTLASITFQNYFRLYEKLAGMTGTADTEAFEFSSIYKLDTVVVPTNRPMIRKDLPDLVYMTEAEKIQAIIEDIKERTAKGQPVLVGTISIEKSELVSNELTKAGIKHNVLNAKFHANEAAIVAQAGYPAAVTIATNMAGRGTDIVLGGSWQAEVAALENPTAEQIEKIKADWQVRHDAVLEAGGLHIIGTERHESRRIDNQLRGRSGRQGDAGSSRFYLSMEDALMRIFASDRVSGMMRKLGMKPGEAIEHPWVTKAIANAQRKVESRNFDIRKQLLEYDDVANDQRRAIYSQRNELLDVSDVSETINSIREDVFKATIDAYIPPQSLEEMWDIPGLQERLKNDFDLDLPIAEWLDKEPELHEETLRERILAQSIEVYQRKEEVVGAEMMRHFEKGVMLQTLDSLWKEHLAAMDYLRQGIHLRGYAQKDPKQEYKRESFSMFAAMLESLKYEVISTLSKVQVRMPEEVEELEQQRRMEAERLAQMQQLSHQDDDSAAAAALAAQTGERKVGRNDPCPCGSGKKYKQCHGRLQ

Structure (SMILES)	Percent Effect [1] [%]	Percent Effect [2] [%]	Percent Effect [3] [%]	Percent Effect [4] [%]	Percent Effect (Trypanosoma cruzi) [%]	Percent Effect [5] [%]	Percent Effect [6] [%]	Percent Effect (Homo sapiens) [%]	Percent Effect [7] [%]	Percent Effect [8] [%]	Percent Effect [9] [%]
CC(C)OCCCN1CCCC(c2nc3ccccc3n2C(C)C)C1 (stereo unspecified)	-2.17	13.5	-7.28	-1.96	3.32	32.9	15	22.4	9.9	13.4	6.88
CCn1cc(CN(C)S(=O)(=O)c2ccc(Cl)cc2)cn1	-0.763	14.7	0.176	-5.16	-1.97	-10	10.3	15	4.23	7.69	-9.85
CC(=O)c1cc(CC(=O)NCc2ccc(F)cc2)cs1	-2.72	0	1.92	3.19	1.93	-1.43	1.72	-0.802	4.76	9.76	-0.261
COC1CCN(C(=O)CCc2c(C)nc3ccnn3c2C)CC1	-0.424	5.26	1.13	-0.445	-3.64	5.4	1.95	-10.2	4.43	6.17	5.83
Cc1noc(C(C)C)c1C(=O)N1CCOCC1CC(=O)c1ccco1 (stereo unspecified)	-0.641	0	17.2	-3.82	0.487	1.18	7.38	-20.2	-2.13	-7.79	-0.46
O=c1ccc(-c2cccs2)nn1CN1CCCCCC1	-4.24	-4	-3.16	2.9	3.54	-3.35	7.21	-1.68	7.41	10.3	-5.05
Cc1nc(Cn2nc(C3CCNCC3)n(Cc3ccccc3)c2=O)no1	-0.936	5.41	0.118	2.54	-4.25	-4.29	12.1	26.5	3.7	4.88	-4.29
Cc1nc(CN2CCN(C(=O)c3sccc3C3CC3)CC2)cs1	-2.84	0	8.03	9.39	-0.49	3.16	3.48	-10.3	-2.86	-2.35	-13.7
CC(Cn1cccn1)NC(=O)Nc1nccs1 (stereo unspecified)	-5.47	10.4	1.39	4.54	-3.37	0.712	5.57	17.5	4.85	19.5	-5.22
CC(C)(C)c1ccn(C2(C(=O)O)CCN(c3nccc(N)n3)CC2)n1	-4.48	-6.94	0.972	0.435	-2.23	-0.442	10.7	0.112	3.16	-5.13	6.06
Cc1cnn(CC2CCCN2C(=O)CCc2ccsc2)c1 (stereo unspecified)	-4.66	7.79	3.01	4.3	3.82	2.32	0.242	15.8	1.91	7.06	-15.5
